The whole screen tested about 370,000 compounds, of which about 2,400 (0.65%) were called active.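 The calls were made as follows: active = inhibition above the screen-wide mean plus 3 SD (cut at about 13% in these data); inactive = the rest.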 Many of the other results were omitted from the sample, so actives are more common in it than they were.
These compounds were tested on HIV-1 integrase (with human LEDGF/p75) (assay: blockers of LEDGF/p75-dependent integrase strand transfer – biochemical, TR-FRET, high throughput, primary screen (AID 743269;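 also: signal is the Cy5 over europium emission ratio at 671 and 618 nm; 0% = plate median of compound wells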)). Settings: TR-FRET IN-LEDGF/p75 DNA integration, Eu/Cy5; at 3.7 µM; stronger effect = higher value.

Structure (SMILES) | inhibition
COC(=O)C1CN(Cc2cn(Cc3ccc(F)cc3)nn2)CCS(=O)(=O)N1Cc1ccc(Cl)cc1 (centres undefined) | 0.07% (inactive)
CCOC(=O)c1cnc2sccn2c1=O | 2.78% (inactive)
COc1ccc(NC(=O)N2CCCC2C(=O)NCc2ccccc2Cl)cc1 (centres undefined) | -4.21% (inactive)
CN(CCO)c1cccc2c1S(=O)(=O)N(Cc1cn(Cc3ccc(C(F)(F)F)cc3)nn1)Cc1ccccc1O2 | 5.32% (inactive)
O=C(OC12CCCN(C1)/C(=C/c1cccnc1)C2)C1CCCC1 (centres undefined) | -0.68% (inactive)
COC(=O)[C@]12C[C@H](CC(=O)NCc3ccccc3)C(=O)N(Cc3ccccc3)C1=C[C@H](COCc1ccccc1)O[C@@H]2C | -1.62% (inactive)
Cc1c(CC(=O)N2CCN(C(=O)C3COc4ccccc4O3)CC2)c(=O)oc2c(O)c(O)ccc12 (centres undefined) | 67.8% (active)
CNC(=O)COc1ccc(S(=O)(=O)Nc2ccccc2)cc1 | -0.9% (inactive)
COP(=O)(O)CNC(=O)OCc1ccccc1 | 2.52% (inactive)
CCOC(=O)c1c(C)oc2cc(Br)c(OCC(N)=O)cc12 | -0.08% (inactive)
COc1ccccc1CCNC(=O)C1CCN(c2nc(C)cc(C)n2)CC1 | -0.51% (inactive)
Cc1ccsc1/C=N/NC(=O)Cc1cc(=O)[nH][nH]1 | -1.18% (inactive)
C=C(C)C#CC(Cc1ccccc1)NCC1CC1 (centres undefined) | -6.26% (inactive)
C=C(C)C1CC23C(=O)C4(C(=O)c5ccccc5)C[C@@]5(C)CCC(CC2C1(C)C)(C4=O)C35OC (some centres undefined) | -2.25% (inactive)
COc1ccc(OC)c(NC(=O)CSc2nc(-c3ccccc3)cc(=O)[nH]2)c1 | 2.74% (inactive)
COC(=O)[C@]12C[C@H](CC(=O)N3CCOCC3)C(=O)N(Cc3ccc(Cl)cc3Cl)C1=C[C@H](C(C)C)O[C@@H]2C1CC1 | -2.5% (inactive)
C/C(=N\Nc1ccc(Cl)nn1)c1ccccc1O | -4.19% (inactive)
CN(CC(=O)Nc1ccc(S(=O)(=O)N2CCCC2)cc1)Cc1ccc(Cl)c(Cl)c1 | 30.4% (active)
Nn1c(SCC(=O)N2c3ccccc3Sc3ccccc32)nnc1-c1n[nH]c2c1CCC2 | -0.96% (inactive)
Brc1ccc(C2CC(c3ccccc3)=Nc3ccccc3N2)cc1 (centres undefined) | 5.04% (inactive)
CCOc1ccc(N(CC(=O)Nc2c(C)n(C)n(-c3ccccc3)c2=O)S(=O)(=O)c2ccc(Cl)s2)cc1 | 2.7% (inactive)
O=C(CC1(O)C(=O)N(CN2CCOCC2)c2ccccc21)c1ccccc1 (centres undefined) | 3.55% (inactive)
NC(=O)c1ccccc1NC(=O)c1ccccc1F | 30.1% (active)
CN(C)/C=C/C(=O)c1cnc2sccn2c1=O | 16.3% (active)
CN1C[C@]2(C=C3CCCCC3n3c(=O)n(-c4ccccc4)c(=O)n32)N=C1NC(=O)c1ccccc1 (some centres undefined) | 0.62% (inactive)
CCOc1ccc(NC(=S)NC(=O)/C=C/c2ccc(OC)cc2)c([N+](=O)[O-])c1 | 5.44% (inactive)

Structure (SMILES) | inhibition
CN(C(N)=NC(=O)/C=C/c1ccccc1)C(C#Cc1ccccc1)Cc1ccccc1 (centres undefined) | 2.02% (inactive)
CC(C(=O)Nc1ccccc1-c1ccccc1)N1CCOCC1 (centres undefined) | -2.51% (inactive)
COC(=O)C1CN(CC(C)C)CCS(=O)(=O)N1Cc1ccc(C)cc1 (centres undefined) | 1.62% (inactive)
O=C(CCl)NC1CCCCN(Cc2cccc(C(F)(F)F)c2)C1=O (centres undefined) | 0.3% (inactive)
O=C(COC(=O)CCC(=O)c1cccs1)NCc1ccco1 | 38.8% (active)
COC(=O)c1cc(N2CCNCC2)nc2ccccc12 | -3.62% (inactive)
N#Cc1ccc(OC[C@@H](O)CN2CCC(C(O)(c3ccccc3)c3ccccc3)CC2)c(F)c1 | 1.07% (inactive)
O=C(COC(=O)c1cc(S(=O)(=O)N2CCOCC2)ccc1F)NC1CC1 | 1.33% (inactive)
COC(=O)C[C@@H]1CC[C@@H]2[C@@H](COc3ccc(NC(=O)Nc4ccc(F)c(F)c4)cc3C(=O)N2C)O1 | 0.03% (inactive)
O=S1(=O)c2c(cccc2N2CCSCC2)Oc2ccccc2CN1Cc1cn(Cc2ccc(F)cc2)nn1 | -4.35% (inactive)
COc1ccnc(NC(=S)N2CCN(c3ncc(C(F)(F)F)cc3Cl)CC2)c1 | 4.7% (inactive)
Cc1cc(=O)n2[nH]c(-c3sccc3-n3c(C)ccc3C)cc2n1 | 55.6% (active)
COC(=O)CC1CCc2cc(C)cc(C(CC(C)C)NC(=O)[C@H](CC(C)C)NC(=O)OCc3ccccc3)c2O1 (some centres undefined) | -0.18% (inactive)
NC1=CC(=O)C(=O)c2cccnc21 | 40% (active)
CCN(C(=O)COC(=O)CCC(=O)c1cccs1)C1CCCCC1 | 9.09% (inactive)
Cc1ccc(S(=O)(=O)/N=C2\C=C(NS(=O)(=O)c3ccc(C)cc3)C(=O)c3ccccc32)cc1 | 14.9% (active)
O=C(Nc1nnc(-c2ccco2)o1)c1ccc(S(=O)(=O)N2CCOCC2)cc1 | 27% (active)
Cc1c(C(C)c2ccccc2O)[nH]c2ccccc12 (centres undefined) | -2.27% (inactive)
CN1CCN(C(=O)/C(=C\c2cccs2)NC(=O)c2cccs2)CC1 | -1.57% (inactive)
Cc1ccnc(NS(=O)(=O)c2ccc(NC(=O)c3ccc(S(=O)(=O)N4CCOCC4)cc3)cc2)n1 | -0.6% (inactive)
CCC(=O)Nc1ccc2c(c1)C(=O)N(C)[C@@H]1CC[C@@H](CC(=O)NCCc3ccccc3)O[C@H]1CO2 | -2.65% (inactive)
C#CCNC(=O)C[C@H]1C[C@@]2(C(=O)OC)C(=C[C@H](C(C)C)O[C@@H]2C2CC2)N(Cc2ccco2)C1=O | 0.25% (inactive)
O=S1(=O)c2ccc(Br)cc2OC[C@H](Cc2ccccc2)N1Cc1cn(Cc2ccccc2)nn1 | -5.3% (inactive)
COc1cc(-c2nnc(NC(=O)CS(=O)(=O)c3ccc(Cl)cc3)o2)cc(OC)c1OC | 15.4% (active)
O=C(Nc1ccccc1F)c1ccccc1-c1ccccc1 | -1.52% (inactive)
COc1ccc(C(=O)C(C)OC(=O)c2cccc(S(=O)(=O)Nc3c(C)n(C)n(-c4ccccc4)c3=O)c2)cc1 (centres undefined) | 1.63% (inactive)

Structure (SMILES) | inhibition
C=CCN1C(=O)[C@@H](CC(=O)NCC2CCCCC2)[C@]2(C(=O)OC)CCCCC=C12 | 0.59% (inactive)
COc1ccc(CSc2nnc(SCC(=O)Nc3ccccc3C(F)(F)F)s2)cc1 | -4.35% (inactive)
CCOC(=O)[C@]12CCCC3=C1N(CCC3)C(=O)[C@@H](CC(=O)N1CCSCC1)C2 | 4.16% (inactive)
C[C@@H]1COc2cccc(N3CCCC3)c2S(=O)(=O)N1C | -1.59% (inactive)
CC(CCN1CCC(C(O)(c2ccccc2)c2ccccc2)CC1)Oc1ccc(Cl)cc1 (centres undefined) | -0.76% (inactive)
O=C(Nc1cccc2c1CCCC2)C1CCN(C(=O)NC2CCCCC2)CC1 | -1.21% (inactive)
Cc1ccc(-n2c(SCC(=O)Nc3ccc(S(=O)(=O)Nc4nccs4)cc3)nnc2-c2ccccn2)cc1 | -3.23% (inactive)
COc1ccc(CCNC(=O)CSc2nc3c([nH]2)c(=O)n(C)c(=O)n3C)cc1 | 0.75% (inactive)
CCOC(=O)c1c(C)oc(C)c(C(=O)OCC)c1=O | 3.08% (inactive)
C[C@H]([C@@H](O)[C@@H](O)[C@@H](C)C(C)(C)C)[C@H]1CC[C@H]2C3CC[C@H]4C[C@H](OS(=O)(=O)O)[C@@H](OS(=O)(=O)O)C[C@]4(C)[C@H]3CC[C@]12C (some centres undefined) | 22.1% (active)
COc1ccccc1/C=C/C1=NC(=C\N(C)C)/C(=O)O1 | -2.48% (inactive)
COC(=O)[C@]12C[C@H](CC(=O)NCCc3ccccc3OC)C(=O)N(Cc3ccco3)C1=C[C@H](C(C)C)O[C@@H]2C1CC1 | -0.43% (inactive)
O=C(CSc1nc2ccccc2n1Cc1ccccc1Cl)N/N=C\c1c[nH]c2ccccc12 | 5.76% (inactive)
COc1ccc(C2CC(c3cccs3)=NN2C(=O)COC(=O)c2cc3ccccc3cc2O)cc1OC (centres undefined) | 23% (active)
Oc1cc(O)c2c(c1)OC(c1ccc(O)c(O)c1)C(O)C2 (centres undefined) | 17.4% (active)
Cc1ccc(-n2c(SCC(=O)Nc3cccc4ccccc34)nnc2-c2ccco2)cc1 | 1.78% (inactive)
CSc1nc(N)c(C#N)c(-c2ccccc2Cl)c1C#N | 30.9% (active)
CCCCC(=O)N[C@@H]1CC[C@@]23CCCN2C(=O)CCC[C@H]3[C@H]1C | 0.47% (inactive)
CCn1nc(C)c(CN2CCN(Cc3ccc(OC)c(C)c3C)C(CCO)C2)c1C (centres undefined) | 13.4% (active)
COc1cccc(C2CC(c3cccs3)=NN2C(=O)CSC2=NCCS2)c1OC (centres undefined) | -1.38% (inactive)
COC(=O)C1CN(CCc2ccccc2)CCS(=O)(=O)N1Cc1cccc(Cl)c1 (centres undefined) | 0.85% (inactive)
O=C(NCc1cccs1)C1CCN(S(=O)(=O)c2ccccc2[N+](=O)[O-])CC1 | 3.07% (inactive)
COc1cc(NC(=O)COC(=O)c2cnc(C)cn2)c(C)cc1[N+](=O)[O-] | -1.79% (inactive)
O=S(=O)(c1cc(Cl)ccc1Cl)N1CCN(Cc2ccco2)CC1 | -3.53% (inactive)
COc1ccc(C(C)=O)cc1CSc1nc2nc(C)cc(C)n2n1 | -4% (inactive)
CC1C(=O)N(Cc2cn(CC3CCCCC3)nn2)CCS(=O)(=O)N1Cc1ccc(-c2cccc(N(C)C)c2)cc1 (centres undefined) | 5.48% (inactive)

Structure (SMILES) | inhibition
O=S1(=O)c2ccc(Br)cc2OC[C@@H](Cc2ccccc2)N1Cc1cn(Cc2ccco2)nn1 | 5.73% (inactive)
COC(=O)[C@]12C[C@H](CC(=O)N3CCOCC3)C(=O)N(Cc3ccc(Cl)cc3Cl)C1=C[C@H](COCc1ccccc1)O[C@@H]2C | 0.62% (inactive)
COc1ccnc(C(=O)N2CCC(Oc3cccnc3)CC2)c1 | -0.27% (inactive)
CCOC(=O)c1ccc(Nc2cc3ccccc3c(=O)[nH]2)cc1 | 15.5% (active)
COC(=O)[C@]12C[C@H](CC(=O)NCC34CC5CC(CC(C5)C3)C4)C(=O)N(Cc3ccc(Cl)cc3Cl)C1=C[C@H](COCc1ccccc1)O[C@@H]2C | -4.42% (inactive)
COc1c(O)cc2oc(-c3ccc(O)c(O)c3)cc(=O)c2c1O | 34.7% (active)
COc1ccc(-n2c(SCC(=O)Nc3ccc4c(c3)OCCO4)nnc2-c2ccc(Cl)cc2)cc1 | 3.45% (inactive)
O=C(CSc1nc2sc3c(c2c(=O)n1-c1ccccc1)CCCC3)NN=Cc1ccc(OCc2ccccc2)cc1 | -1.95% (inactive)
COc1ccccc1-c1cc(C(=O)NCCCn2ccnc2)no1 | 16.7% (active)
COc1ccccc1C1CC(=O)n2c(nc(-c3ccccc3)c2-c2ccccc2)S1 (centres undefined) | -1.14% (inactive)
O=C(Nc1cc(F)cc(F)c1)OC1CCC12CCC(c1ccccc1)CC2 (centres undefined) | -2.65% (inactive)
O=C(CNS(=O)(=O)c1ccccc1F)N1CCN(c2ccccn2)CC1 | -3.63% (inactive)
COc1ccc(C2NC(=O)N(C)C(C)=C2[N+](=O)[O-])cc1 (centres undefined) | -0.24% (inactive)
CCCC[C@H]1C2CC(OC(=O)NCc3ccccc3)C(C2)[C@H]2CCCCN21 (some centres undefined) | -3.96% (inactive)
C=CCn1c2ccccc2c2nnc(SC(CC)C(=O)Nc3nc(C)c(C(=O)OCC)s3)nc21 (centres undefined) | -2.02% (inactive)
O=C(c1cccc(C(F)(F)F)c1)N1CC[C@H]2[C@H](CCCN2Cc2cc(F)cc(F)c2)C1 | 86.5% (active)
COc1ccc(S[C@]2(C(=O)N(C)C)CC(=O)N(c3ccc(OC)cc3)[C@@H]2c2ccc(OC)cc2)cc1 | 2.73% (inactive)
CC(=O)c1nc2ccccc2n1Cc1ccccc1 | 22.6% (active)
COC(=O)C1CN(Cc2ccc(F)cc2)CCS(=O)(=O)N1Cc1ccc(Cl)cc1 (centres undefined) | -0.83% (inactive)
CCOC(=O)c1ccn(-c2nc(-c3ccco3)cc(C(F)(F)F)n2)n1 | -1.1% (inactive)
C=CCN1C(=O)[C@@H](CC(=O)N2CCN(C(=O)OCC)CC2)[C@]2(C(=O)OCC)CCCCC/C=C/12 | -0.68% (inactive)
CC(C)CNC(=O)COC(=O)/C=C/c1ccco1 | 0.15% (inactive)
C[C@H]1[C@H](NC(=O)c2cccc(N(C)C)c2)CC[C@@]23CCCN2C(=O)CCC[C@@H]13 | -2.54% (inactive)
O=C(CSc1nc2ccccc2nc1N1CCCCC1)N1CCN(S(=O)(=O)c2cccc([N+](=O)[O-])c2)CC1 | 7.35% (inactive)
C[C@@H]1CN([C@@H](C)CO)C(=O)c2cccc(NC(=O)Nc3cccc4ccccc34)c2O[C@H]1CN(C)S(=O)(=O)c1ccccc1F | 3.05% (inactive)
O=C(N/C(=C\c1ccc(O)cc1)C(=O)N1CCCCC1)c1ccccc1 | 3.65% (inactive)
